Some test systems named below: T-47D breast; BT-549 breast; MDA-MB-435 melanoma; SW-620 colon; MCF7 breast; HCT-116 colon; HCC-2998 colon; KM12 colon.
Test in all cases: NCI-60 one-dose screen, 48 h (100 = growth as untreated, 0 = no growth, -100 = all killed)
Conditions in all cases: 10 µM unless noted

Each structure is given as a SMILES string. About 83,000 compounds went through this panel and 20% of them were active in at least one assay; those are over-represented in the sample as a whole.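 Results are percent growth after 48 hours of single-concentration exposure. 100 means growth as in untreated cells, lower positive values show inhibition; negative values down to -100 show cell death.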 Unmarked numbers belong to inactive results. Activity calls are given as the source filed them. Rule for the calls: active = growth percent below 10; inactive = the rest.

For the molecule `CCCCNCCCN(CCCC)CCCNCCCC`, the growth with T-47D breast is 105%; in the assay on BT-549 breast it was 97.2%; in the assay with MDA-MB-435 melanoma it was 94.3%; in the assay on SW-620 colon, 101%; with MCF7 breast, 95.8%; in the assay with HCT-116 colon, 90.9%. Besides, the figures for the growth in the assay with HCC-2998 colon and with KM12 colon were 103% and 107%, respectively.
For the molecule `Nc1nc(Nc2ccccc2SSc2ccccc2Nc2nc(N)nc(-c3ccc(I)cc3)n2)nc(-c2ccc(I)cc2)n1`, the growth was 67.1% with T-47D breast; 70.8% in the assay on BT-549 breast; 86.7% with MDA-MB-435 melanoma; 94.3% in the assay on SW-620 colon; 76% in the assay on MCF7 breast; 50.1% in the assay with HCT-116 colon. Further, the growth with KM12 colon was 37.2%.
For the molecule `Oc1c(Cl)cc(Oc2cc(Cl)c(O)c(CN3CCOCC3)c2)cc1CN1CCOCC1`, the growth in the assay with T-47D breast was 69.7%; with BT-549 breast, 96.5%; in the assay with MDA-MB-435 melanoma, 101%; in the assay on SW-620 colon, 98.3%; with MCF7 breast, 94.4%; in the assay with HCT-116 colon, 87%. Further, the growth with KM12 colon was 102%.
As to `COc1ccc(CNC(=O)c2c(C)n([O-])c3ccccc3[n+]2=O)cc1`, the growth with T-47D breast is 81.3%; in the assay on BT-549 breast it was 76.8%; in the assay with MDA-MB-435 melanoma it was 124%; with SW-620 colon, 108%; in the assay with MCF7 breast it was 91%; in the assay on HCT-116 colon, 97.9%. Besides, the growth in the assay on KM12 colon is 131%.
In the case of `CCCCCCCCCCCCCCCCNC(=O)Nc1ccc2ccccc2c1`, the growth is 108% with T-47D breast; 97.4% in the assay on BT-549 breast; 103% with MDA-MB-435 melanoma; 94.2% in the assay on SW-620 colon; 94.5% in the assay on MCF7 breast; 101% in the assay with HCT-116 colon. Moreover, the growth in the assay on KM12 colon was 111%.
As to `NC(=O)c1cc(Br)cc(Br)c1NS(=O)(=O)c1ccccc1`, the growth was 99.2% in the assay with T-47D breast; 103% in the assay on BT-549 breast; 111% in the assay on MDA-MB-435 melanoma; 101% in the assay on SW-620 colon; 99% with MCF7 breast; 100% in the assay on HCT-116 colon. Further, in the assay with KM12 colon, the growth is 106%.
As to `CN1CCN(c2nc3scc(-c4ccccc4)c3c(=O)[nH]2)CC1`, the growth was 104% in the assay on T-47D breast; 104% with BT-549 breast; 99.7% in the assay with MDA-MB-435 melanoma; 95.4% with SW-620 colon; 92.5% in the assay on MCF7 breast; 91.9% in the assay on HCT-116 colon. For the same molecule, the growth with KM12 colon was 94.1%.
As to `CC(=O)c1ccc(NS(=O)(=O)c2ccc([N+](=O)[O-])cc2)cc1`, the growth in the assay with T-47D breast is 86.3%; in the assay with BT-549 breast, 102%; in the assay with MDA-MB-435 melanoma it was 122%; in the assay with SW-620 colon, 108%; in the assay on MCF7 breast, 99.3%; in the assay on HCT-116 colon, 102%. For the same molecule, the growth in the assay on KM12 colon was 111%.
Regarding `COc1ccc(-c2cnc(SCC(=O)Nc3ccc(-c4nc5ccccc5s4)cc3)n2-c2ccc(OC)cc2)cc1`, the growth in the assay with T-47D breast was 93.1%; with BT-549 breast, 108%; with MDA-MB-435 melanoma it was 114%; in the assay on SW-620 colon, 110%; with MCF7 breast it was 47.4%; with HCT-116 colon, 107%. Besides, the growth in the assay on KM12 colon was 113%.
`COc1cc(NC(=O)NCc2ccco2)ccc1-c1ccc(NC(=O)NCc2ccco2)cc1OC`: the growth was 40.9% in the assay with T-47D breast; 81.7% in the assay on BT-549 breast; 76.5% in the assay on MDA-MB-435 melanoma; 72.6% with SW-620 colon; 44.7% with MCF7 breast; 35.2% in the assay with HCT-116 colon. Moreover, the growth in the assay with KM12 colon is 47.8%.
For the molecule `CCOC(=O)CNC(=O)C1(NC(=O)CNC(=O)OCc2ccccc2)CCCC1`, the growth was 107% in the assay with T-47D breast; 98% in the assay with BT-549 breast; 95.6% with MDA-MB-435 melanoma; 110% with SW-620 colon; 96.6% in the assay on MCF7 breast; 101% in the assay with HCT-116 colon. Also, the growth with KM12 colon was 108%.
In the case of `Cc1ccc2nc(SCC(=O)Nc3ccc(-c4nc5ccccc5s4)c(Cl)c3)[nH]c2c1`, the growth in the assay on T-47D breast is 99.2%; in the assay with BT-549 breast, 103%; in the assay on MDA-MB-435 melanoma, 111%; with SW-620 colon it was 111%; in the assay with MCF7 breast, 90.6%; in the assay on HCT-116 colon, 101%. In addition, in the assay on KM12 colon, the growth was 115%.
Take `O=C1C=CC(=O)N1c1ccccc1N1C(=O)C=CC1=O`: the growth in the assay on T-47D breast was 102%; with BT-549 breast it was 104%; with MDA-MB-435 melanoma it was 122%; in the assay with SW-620 colon, 57.9%; with MCF7 breast, 97.1%; with HCT-116 colon, 105%. Further, in the assay on KM12 colon, the growth was 117%.
On to `COc1ccc2c3c(ccc2c1)C(=O)/C(=C\O)CC3`, for which the growth in the assay with T-47D breast is 80.8%; with BT-549 breast it was 105%; with MDA-MB-435 melanoma it was 111%; in the assay with SW-620 colon, 105%; in the assay on MCF7 breast it was 102%; in the assay with HCT-116 colon, 88.1%. For the same molecule, the growth in the assay on KM12 colon was 99.5%.
In the case of `Clc1ccc2c(c1)C(Br)c1cc(Cl)cc(Cl)c1-2` (configuration not stated), the growth in the assay on T-47D breast is 73%; with BT-549 breast, 87.3%; in the assay with MDA-MB-435 melanoma it was 85.7%; in the assay on SW-620 colon, 60.4%; with MCF7 breast it was 69%; with HCT-116 colon, 65.4%. Further, the growth in the assay on KM12 colon was 98.3%.
Turning to `COc1ccc(C(=O)COc2cccc(/C=C3\COc4ccc5ccccc5c4C3=O)c2)cc1`, the growth with T-47D breast is 32%; with BT-549 breast, 1.54% (active); in the assay on MDA-MB-435 melanoma it was 64.8%; in the assay with SW-620 colon, 27.8%; in the assay with MCF7 breast, 16.1%; in the assay with HCT-116 colon it was 59.2%. In addition, in the assay with KM12 colon, the growth was 67.8%.
On to `CC(NC(N)=S)c1ccccc1` (configuration not stated), for which the growth in the assay on T-47D breast is 89.6%; with BT-549 breast, 118%; with MDA-MB-435 melanoma, 106%; in the assay on SW-620 colon, 98.7%; in the assay with MCF7 breast it was 94.5%; with HCT-116 colon it was 107%. Further, the growth in the assay on KM12 colon was 104%.
Regarding `COc1ccc(CNC(=O)c2c(C)n([O-])c3ccc(OC)cc3[n+]2=O)cc1`, the growth with T-47D breast is 115%; with BT-549 breast it was 83.5%; in the assay with MDA-MB-435 melanoma, 115%; in the assay on SW-620 colon it was 107%; in the assay on MCF7 breast, 101%; in the assay on HCT-116 colon, 106%. Also, the growth in the assay on KM12 colon was 97.1%.

The values are drawn from PubChem BioAssay (NCI).
